# HSV replic up = increases HSV replication in cells; HSV replication augmentation in cells, fold increase; maximum fold increase; 220,000 tested, 0.005% active; AID 1956; in the data active = maximum fold increase above about 1.5; inconclusive = no clear call, values can overlap the other calls; tested in PC3 cells
# ROMK primary = modulators of human ROMK potassium channel; P48048; 130,000 tested, 2% active; Tet-inducible ROMK, thallium flux fluorescence; actives lie on both sides; B-score at 10 µM;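 active = signal ratio slope over the read window, or its plate-corrected B-score, at least 3 SD from the plate mean, either direction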;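 note: B-score of the F/F0 ratio slope over 7 to 12 s after thallium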
# Target sequence (P48048 whole entry, looked up): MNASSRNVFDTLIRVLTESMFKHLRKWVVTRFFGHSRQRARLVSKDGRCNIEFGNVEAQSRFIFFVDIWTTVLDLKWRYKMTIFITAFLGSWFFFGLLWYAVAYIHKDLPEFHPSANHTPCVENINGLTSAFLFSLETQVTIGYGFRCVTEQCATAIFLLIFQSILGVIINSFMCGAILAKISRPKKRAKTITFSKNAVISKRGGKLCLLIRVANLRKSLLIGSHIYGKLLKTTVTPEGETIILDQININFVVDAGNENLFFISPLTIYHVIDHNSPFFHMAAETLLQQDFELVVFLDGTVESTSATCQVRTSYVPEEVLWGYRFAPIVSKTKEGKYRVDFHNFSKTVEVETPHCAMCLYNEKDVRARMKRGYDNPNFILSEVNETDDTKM
# Efa HMGR inh = inhibitors of class II HMG-CoA reductase from Enterococcus faecalis | purified E. faecalis HMGR, NADPH absorbance 340 nm kinetic | inhibition, % at 10 µM | 190,000 tested, 0.41% active | AID 1066;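 active = inhibition above a set limit, the median over all tested compounds plus 3 SD, cut at about 9.5% in these data; inconclusive = no clear call, values can overlap the other calls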;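 note: enzyme runs in reverse so mevalonate oxidation gives rising NADPH absorbance; 0% = complete reaction with DMSO and 100% = background rate lacking mevalonate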
# Arbovirus anti = antivirals against arbovirus infection; arbovirus infection cell-based antiviral screen; inhibition, % at 10 µM; 200,000 tested, 0.37% active; AID 1251; in the data active = inhibition above about 30%
# Calpain2 inh = calpain II (pig) inhibition; purified calpain II, fluorogenic peptide substrate, 30 min; inhibition, % at 16 µM; 220,000 tested, 0.37% active; AID 1236;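 active = inhibition above about 50%, limit read from the data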
# ROMK hit retest = retested hit modulating human ROMK potassium channel; shares compounds with ROMK primary; ROMK thallium flux, fluorescence ratio; hits give low values; normalized thallium flux (F/F0 slope) at 10 µM; 3,000 tested, 54% active; AID 1917;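 active = Flux at 10 µM at least 3 SD below or above vehicle control mean in one or both replicates; inconclusive = no clear call, values can overlap the other calls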
# Active calls of the source: *; i = inactive; ? = inconclusive; nt = no result given. Shown are actives, neighbours in structure and some others; about 2.1% of the full set was active somewhere.
SMILES,HSV replic up,ROMK primary,Efa HMGR inh,Arbovirus anti,Calpain2 inh,ROMK hit retest
O=C(Nc1ccccc1O)c1ccc(NS(=O)(=O)c2cccc3cccnc23)cc1,nt,nt,-6.4,-3.3,9.5,nt
Cc1cc(C(=O)CSc2nc3ccccc3c(=O)n2C)c(C)n1CC1CCCO1 (configuration not stated),i,-8.54*,1.4,-2.3,-47.5,0.0603*
CC(C)Cc1cc(CN2CCC(CO)(Cc3ccccc3)CC2)[nH]n1,i,nt,nt,nt,6.7,nt
O=C(NCC1CCCO1)c1cncc(Br)c1 (configuration not stated),i,0.512,-5.1,2.1,11.4,nt
CCCSc1cc(NCCOC(=O)CCC)c([N+](=O)[O-])c2nonc12,i,nt,0.7,-12.4,0.2,nt
CCS(=O)(=O)c1ccc(O)c(NC(=O)Nc2ccc(C(C)(C)C)cc2)c1,i,-2.5*,nt,nt,-19.0,0.0796
Cc1ccc(NC(=O)/C=C/c2ccco2)nc1,i,4.53*,-2.5,-8.1,25.9,0.09
Cc1ccccc1-n1nc(C)c(N=O)c1N,i,0.28,-1.4,8.1,21.8,nt
CC(C)N(Cc1ccccc1)CC(O)COc1ccc(S(=O)(=O)N2CCOCC2)cc1Cl (configuration not stated),i,0.00769,-5.3,-0.6,16.9,nt
Cc1ccc(NC(=O)Cn2cc(C(F)(F)F)cc(Cl)c2=O)cc1Cl,i,-0.0114,-0.7,1.6,-31.1,nt
O=C(O)c1cc(O)ccc1NC(=O)c1cccc2ccccc12,i,nt,nt,nt,-7.2,nt
Cc1ccc(C)c(N2CCN(S(=O)(=O)c3ccc4[nH]c(=O)c(=O)[nH]c4c3)CC2)c1,i,3.86*,-0.5,0.2,-241.7,?
O=c1[nH]c2ccccc2c(O)c1-c1cc2ccccc2oc1=O,i,0.468,-2.2,-3.3,14.8,nt
O=C(Nc1cccc(Cl)c1)N1CCN(c2ncccn2)CC1,i,nt,-2.3,5.4,1.3,nt
CC(C)CCOC(=O)C[N+](C)(C)CCOC1CC2CCC1(C)C2(C)C (configuration not stated),i,-4.1*,0.1,3.3,17.4,0.0515*
CCOC(=O)C1=C(N)OC(CCl)=C(C#N)C1c1ccsc1 (configuration not stated),i,-3.47*,-4.1,3.9,14.0,0.0602*
Cc1ccc(C)c2[nH]c(=O)c(CN(Cc3cccs3)C(=S)NCc3ccco3)cc12,i,0.0847,-3.4,15.3,-61.2,nt
CCOC(=O)C1(CCc2ccccc2)CCN(Cc2c(O)cccc2OC)CC1,i,-2.79*,-2.3,-16.6,-5.7,0.0547*
CCCC1(C(=O)OCC)NC(c2ccc(O)cc2)C2C(=O)N(c3ccc4c(c3)OCCO4)C(=O)C21 (configuration not stated),i,1.17*,3.3,6.8,-52.7,0.0748
O=C(Nc1ccc(Cl)cc1Cl)N1CCN(c2ncccn2)CC1,i,-3.8*,-8.2,-7.4,-2.6,0.0741
CC(C)(C)c1ccc(C(=O)Nc2sc3c(c2C(=O)O)CCC3)cc1,i,0.232,-6.7,31.9*,13.9,0.0745
CC1CCC(C(C)C)C(OC(=O)Cn2c(-c3ccc(F)cc3)[n+](C)c3ccccc32)C1 (configuration not stated),i,-4.98*,0.0,-45.3,-13.8,0.0466*
c1ccc(Cn2c(-c3cncs3)nc3ccccc32)cc1,i,-2.49*,-5.9,14.7,11.6,0.06*
Cc1cc(-c2ccccc2)n2ncnc2n1,i,nt,nt,nt,-20.2,nt
CCC(C(=O)NCc1ccccc1OC)c1ccccc1 (configuration not stated),i,-0.286,-1.1,-2.7,-9.7,nt
SMILES,HSV replic up,ROMK primary,Efa HMGR inh,Arbovirus anti,Calpain2 inh,ROMK hit retest
Cc1ccc(C(=O)Nc2ccc(N3CCOCC3)nc2N2CCOCC2)cc1,i,nt,nt,nt,11.0,nt
CCCCOC(=O)C1CCC[C@@H](C)N1 (some centres not stated),i,nt,-0.8,1.2,1.6,0.0787
CCCCOC(=O)CCNc1n[nH]c(=O)[nH]c1=O,i,nt,0.3,-1.1,19.1,0.0874
CCSC1(SCC)N=C(N)C2(C#N)C(c3ccc(F)cc3)C12C#N (configuration not stated),i,nt,-0.5,-1.4,-25.1,?
COc1ccc(OC)c(CNCCNC(=O)c2ccco2)c1,i,0.674,0.8,12.4,-20.1,nt
COc1ccc(Oc2ccccc2C=O)cc1,i,nt,-1.4,-3.3,2.7,?
Cc1ccc(C)c(N2CCN(S(=O)(=O)c3ccc4c(c3)CCC(=O)N4)CC2)c1,i,0.039,-2.2,9.3,-7.0,nt
Nc1ccc(-c2nc3ccc(N)cc3o2)cc1,i,nt,-0.3,-13.3,-467.5,nt
Cc1nc([N+](=O)[O-])c(SCC(N)=O)n1Cc1ccccc1,i,-0.237,-13.8,-7.4,-13.8,nt
Cc1ccc(CNC(=O)C(CCC(N)=O)NC(=O)OCc2ccccc2)cc1 (configuration not stated),i,-0.0172,-1.7,3.2,-13.7,nt
S=C(CN1CCCC1=S)NCCc1ccccc1,i,nt,nt,nt,0.0,0.0784
Cc1cc(C(=O)CSc2nc3ccccc3c(=O)[nH]2)c(C)n1CC1CCCO1 (configuration not stated),i,-1.32,-3.8,3.3,-20.2,nt
COCCn1c(=NC(=O)CSCC(=O)Nc2cc(C)on2)sc2cc(C(=O)OC)ccc21,i,-0.051,-1.6,6.1,6.6,0.0791
COc1ccc(C(=O)N2CC3(CC(c4ccc(Cl)cc4)=NO3)C[C@H]2C(=O)NCC(N)=O)cc1 (some centres not stated),i,0.544,5.4,0.2,-21.0,nt
N/C(=N\c1nc2ccccc2o1)NC(=O)c1ccccc1Br,i,nt,nt,nt,-68.6,nt
O=C(O)c1ccc2c(c1)C1C=CCC1C(c1cc3c(cc1Br)OCO3)N2 (configuration not stated),i,3.97*,1.7,-14.2,-6.2,0.0895
O=C1C=C(c2ccccc2)C(=O)N1Nc1ccccc1,i,-3.57*,-5.0,-6.2,-1.2,0.0606*
N#Cc1c(NCc2ccccc2)ccnc1NCc1cccnc1,i,nt,2.4,14.7,-12.8,0.0731
O=C(Nc1nc2cc3c(cc2s1)OCO3)C1=COCCO1,i,2.52*,-6.0,-13.9,20.7,0.0804
O=C(Nc1nc(-c2ccccc2)cs1)c1ccccc1NS(=O)(=O)c1ccc(F)cc1,i,-1.14,0.0,-35.3,-57.5,nt
Cc1ccc(-c2ccc(/C=N/c3ncn[nH]3)o2)cc1Cl,i,3.39*,-1.9,3.4,-20.3,0.0871
CN1CCN(c2nc(-c3ccco3)cc(C(F)(F)F)n2)CC1,i,nt,-8.9,8.5,-38.2,nt
COc1cc(Cl)c(C)cc1NC(=O)CNC(C)c1ccccc1OC (configuration not stated),i,-3.99*,-10.3,25.7,89.8*,0.0611*
CCOC(=O)CSc1nc2c(sc(=S)n2-c2ccccc2OC)c(=O)n1Cc1ccco1,i,nt,-4.9,8.0,37.4,0.0486*
Cc1ccc(C)c(-n2c3nc(=O)n(C)c(=O)c-3cc3ccccc32)c1,i,0.339,nt,nt,-334.3,nt
